Experimental data published in PubChem BioAssay (NCATS).
Where “and” joins values, the source holds several entries; their conditions need not be identical. Identical values can stand only once. Results filed as inconclusive are left out. A call without a number means that no potency is given here. Calls of active or inactive are those of the source. Unless noted, the call rests on the fitted dose curve; in most records, active means well fitted curve in the direction sought with a large enough effect; inconclusive means small, poorly fitted or top-dose-only effect, or another doubt; inactive means no such curve, though single readings can be large; an effect the other way counts as inactive or inconclusive.

What was measured:
[1] = biological target: Thyroid hormone receptor beta (Homo sapiens) (UniProt P10828); experiment: qHTS assay for small molecule agonists of thyroid hormone receptor beta signaling (AID 588545; calls by dose curve)
Method in brief: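 In this cell-based screen, titrated compounds act on HEK 293 cells held in medium with 2% charcoal/dextran FBS, NEAA and pyruvate for 18 hrs at 37 C. Responses are expressed relative to T3 (10 nM) as 100% and basal DMSO as 0%.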

[2] = qHTS assay for small molecule antagonists of retinoid X receptor alpha signaling (AID 588546; active means well fitted inhibition curve with a large enough effect in the signal ratio, with a control signal flat, not every such curve was filed as active; the % refers to the signal ratio;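 further: cells stimulated with 9-cis-retinoic acid as agonist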); conditions: HEK293T RXRa-UAS-bla, beta-lactamase ratio, antagonist mode; measured here: W530 green channel, cytotoxicity proxy
Method in brief: (§1)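 Beta-lactamase reporter inhibition, read as CCF4 fluorescence ratio (ex 405, em 460/530 nm) after 2 h at RT. HEK293T UAS-bla cells, 2500/well, were stimulated with 9-cis-RA at 500 or 100 nM final alongside test compound for 18 h at 37 C.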

[3] = biological target: Retinoic acid receptor RXR-alpha (Homo sapiens) (UniProt P19793); experiment: as above; conditions: HEK293T RXRa-UAS-bla, beta-lactamase ratio, antagonist mode
Method in brief: as §1

[4] = biological target: Voltage-gated inwardly rectifying potassium channel KCNH2 (Homo sapiens) (UniProt Q12809); experiment: qHTS Assay for Small Molecule Inhibitors of the Human hERG Channel Activity (AID 588834);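 further: top concentration of the series differs between compounds; lower thallium flux fluorescence means stronger hERG block; nearly all actives have a fitted effect of over 50% in size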
Method in brief: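 Kinetic FDSS fluorescence; U2OS + hERG BacMam (~100 virus particles/cell); FluxOR Tl+ flux; ~10 min cpd; AC50 (Hill).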

[5] = S16 Schwann cell viability assay (CellTiter-Glo assay) (AID 624031);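 further: cellular ATP luminescence as a viability measure; series mostly up to about 58 µM; nearly all actives have a fitted effect of over 70% in size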
Method in brief: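 Native S16 rat Schwann cells, 500-750 cells/well in DMEM with 10% FBS, dosed with compound after overnight culture and incubated 24h at 37 degree Celsius/5% CO2. Viability by CellTiter-Glo luminescence; % activity normalized to no-cell wells and DMSO-treated cells.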

[6] = S16 Schwann cell PMP22 intronic element firefly luciferase assay (AID 624032); further: nearly all actives have a fitted effect of over 30% in size; further: potency means the concentration at half of the fitted maximal effect
Method in brief: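 Rat S16 Schwann cells stably carrying a PMP22 intronic element-driven Fluc reporter were seeded overnight, then exposed to compounds for 24 h at 37 °C. Luminescence was normalized to PTC124 (positive control) and DMSO (0% activity).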

[7] = S16 Schwann cell PMP22 intronic element beta-lactamase assay (AID 624044; calls by dose curve; further: nearly all actives have a fitted effect of over 15% in size)
Method in brief: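 Rat S16 Schwann cells with beta-Lac driven by a PMP22 intronic element, compound-treated 24 h at 37 °C. LiveBLAzer FRET B/G read: 460 nm normalized to potassium clavulanate vs DMSO; 535 nm FRET as viability; concentration-effect curves classified.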

[8] = qHTS assay for small molecule activators of the p53 signaling pathway (AID 651743; active means well fitted activation curve with a large enough effect in the signal ratio, not every such curve was filed as active; the % refers to the signal ratio; further: series mostly up to about 92 µM); conditions: HCT-116 p53RE-bla, beta-lactamase FRET ratio, 16 h; stronger effect = higher value
Method in brief: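 p53RE-bla HCT-116 cells with a stably integrated beta-lactamase reporter under p53 response elements were plated, rested 5 hours at 37 C/5% CO2, then exposed to compounds in DMSO for 16 hours at 37 C. LiveBLAzer B/G FRET substrate was read after 2 hours at room temperature.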

[9] = qHTS assay for small molecule activators of the nuclear factor-kappa B (NF-kB) signaling pathway (AID 651749; active means well fitted activation curve with a large enough effect in the signal ratio; the % refers to the signal ratio; further: series mostly up to about 77 µM); conditions: NF-kB-bla ME-180 cells, beta-lactamase FRET ratio, 16 h; stronger effect = higher value
Method in brief: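 ME-180 cells stably carrying a beta-lactamase reporter under an NF-kB response element were exposed to compound or DMSO vehicle for 16 hr at 37C, 5% CO2. Pathway activation was read by FRET, since reporter expression disrupts FRET.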

[10] = qHTS assay for small molecule disruptors of the mitochondrial membrane potential - 1 hr assay (AID 651754; calls by dose curve; further: nearly all actives have a fitted effect of over 35% in size; further: potency means the concentration at half of the fitted maximal effect)
Method in brief: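 Steps: seed HepG2 cells and let attach overnight; pin-transfer compound or vehicle; incubate 1 hr at 37C; add Mito-MPS dye for 30 min; read two-channel fluorescence for monomer and aggregate forms.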

[11] = qHTS assay for small molecule disruptors of the mitochondrial membrane potential - 5 hr assay (AID 651755; calls by dose curve; further: nearly all actives have a fitted effect of over 40% in size; further: potency means the concentration at half of the fitted maximal effect)
Method in brief: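 HepG2 cells, attached overnight at 37C, were exposed to compound or DMSO for 5 hr at 37C, 5% CO2. Mito-MPS dye was then added for 30 min, and fluorescence read at 490/535 nm (monomers) and 540/590 nm (aggregates).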

[12] = biological target: Tumor necrosis factor (Homo sapiens) (UniProt P01375); experiment: qHTS assay to identify small molecules that stimulate Tumor Necrosis Factor-alpha (TNF-alpha) secretion (AID 651757; active means well fitted curve in the direction sought with a large enough effect in the signal ratio; the % refers to the signal ratio)
Method in brief: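 Secreted TNF-alpha from compound-treated THP-1 cells (17 hrs, 37 C) was quantified with a homogeneous time-resolved fluorescence antibody assay.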

[13] = qHTS assay to identify small molecules that stimulate interleukin-8 (IL-8) secretion (AID 651758; active means well fitted activation curve with a large enough effect in the signal ratio; the % refers to the signal ratio)
Method in brief: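 THP-1, 2000 cells/well; cpd 16 h, 37 C; add cryptate + XL665 anti-IL-8 Abs; RT 1-3 h; TR-FRET read.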

[14] = qHTS assay for environmental chemicals that activate the Aryl hydrocarbon Receptor (AhR) signaling pathway (AID 651777); conditions: 1A2-DRE human hepatoma cells, luciferase, 24 h; stronger effect = higher value; further: nearly all actives have a fitted effect of over 15% in size
Method in brief: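 Human hepatoma 1A2-DRE cells stably carrying a DRE/CYP1A2 promoter–luciferase reporter, 1,200 cells/well, exposed to compound 24 hr at 37 C. Luciferase read by One-Glo luminescence after 30 min at room temperature; increased signal marks AhR activation.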

[15] = biological target: Peroxisome proliferator-activated receptor alpha (Homo sapiens) (UniProt Q07869); experiment: qHTS assay for small molecule agonists of the peroxisome proliferator-activated receptor alpha (PPARalpha) signaling pathway (AID 651778); conditions: PathHunter PPARalpha complementation, chemiluminescence, 6 h; stronger effect = higher value
Method in brief: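 Cells plated at 2,000/well and held overnight at 37 C, 5% CO2, then compound added by pin tool for 6 hr; after PathHunter detection reagent and 60 min at room temperature, chemiluminescence from enzyme complementation was read.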

[16] = biological target: Thyroid hormone receptor beta (Homo sapiens) (UniProt P10828); experiment: qHTS assay for small molecule antagonists of thyroid hormone receptor beta signaling (AID 588547; active means well fitted inhibition curve with a large enough effect in the signal ratio, with a control signal flat, not every such curve was filed as active; the % refers to the signal ratio;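 further: cells stimulated with 0.4 nM T3 agonist during compound exposure; series mostly up to about 77 µM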); conditions: TR-UAS-bla HEK293, beta-lactamase ratio, antagonist mode, 18 h
Method in brief: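 TR-UAS-bla GripTite HEK293 cells in 2% charcoal/dextran FBS medium were preincubated 4 h at 37 C, given compound (0.59 nM to 92 uM) plus 0.4 nM T3 (final) for 18 h, then CCF4 for 2 h at RT; Hill fit gave IC50.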

[17] = biological target: Luciferin 4-monooxygenase (Photinus pyralis) (UniProt P08659); experiment: Biochemical firefly luciferase enzyme assay for NPC (AID 624030);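 further: purified P. pyralis luciferase at 10 nM with luciferin and ATP substrate; series mostly up to about 59 µM; nearly all actives have a fitted effect of over 70% in size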
Method in brief: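 Counter-screen for direct inhibition of the luciferase enzyme by approved-drug library compounds, run at 10 nM enzyme in 50 mM Tris acetate (final). Luminescence was read within 5 min of enzyme-buffer addition and normalized to PTC124 versus DMSO (0%).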

[18] = qHTS assay for small molecule agonists of the antioxidant response element (ARE) signaling pathway (AID 651741; active means well fitted activation curve with a large enough effect in the signal ratio; the % refers to the signal ratio; further: potency means the concentration at half of the fitted maximal effect)
Method in brief: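 ARE-bla HepG2 cells (beta-lactamase reporter under ARE control) were plated at 2,000 cells/well, preincubated 5 h at 37 C/5% CO2, then treated with DMSO-dissolved compounds for 16 h at 37 C; LiveBLAzer B/G FRET substrate added, fluorescence read after 2 h at room temperature.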

[19] = qHTS assay for small molecule agonists of the antioxidant response element (ARE) signaling pathway measured by Nrf2-dependant transcriptional activity (AID 720636; active means well fitted curve in the direction sought with a large enough effect in the repeat runs; an effect the other way counts as inactive or inconclusive)
Method in brief: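 ARE-luc HepG2 cells carrying an Nrf2-responsive luciferase reporter, in medium with 1% dialyzed FBS, exposed to compound for 16 hr at 37 C, 5% CO2. Luminescence read 30 min after ONE-Glo addition.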

Chain of Luciferin 4-monooxygenase (Photinus pyralis) (P08659 whole entry, looked up): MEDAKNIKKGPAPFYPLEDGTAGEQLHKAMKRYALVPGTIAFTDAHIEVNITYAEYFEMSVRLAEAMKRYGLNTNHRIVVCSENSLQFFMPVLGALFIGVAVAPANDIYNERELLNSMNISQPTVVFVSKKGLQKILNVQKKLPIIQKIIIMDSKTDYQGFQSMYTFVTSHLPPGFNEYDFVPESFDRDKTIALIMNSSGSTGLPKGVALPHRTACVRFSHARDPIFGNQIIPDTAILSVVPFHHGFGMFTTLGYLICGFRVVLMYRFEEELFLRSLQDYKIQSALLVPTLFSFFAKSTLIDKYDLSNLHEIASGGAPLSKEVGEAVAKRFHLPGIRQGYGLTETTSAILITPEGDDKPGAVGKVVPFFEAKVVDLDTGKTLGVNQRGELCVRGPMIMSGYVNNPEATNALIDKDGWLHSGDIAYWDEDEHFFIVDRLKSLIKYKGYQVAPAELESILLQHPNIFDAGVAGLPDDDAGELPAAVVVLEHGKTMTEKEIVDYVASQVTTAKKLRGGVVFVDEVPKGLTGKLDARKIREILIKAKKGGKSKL
Chain of Tumor necrosis factor (Homo sapiens) (P01375 whole entry, looked up): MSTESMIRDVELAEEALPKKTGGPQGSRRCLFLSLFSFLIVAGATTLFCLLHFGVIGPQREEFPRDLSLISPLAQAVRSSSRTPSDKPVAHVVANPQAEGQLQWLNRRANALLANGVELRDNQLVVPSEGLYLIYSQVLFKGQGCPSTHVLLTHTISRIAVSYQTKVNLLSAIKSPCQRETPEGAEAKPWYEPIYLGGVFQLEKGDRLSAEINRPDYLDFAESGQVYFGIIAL
Chain of Thyroid hormone receptor beta (Homo sapiens) (P10828 whole entry, looked up): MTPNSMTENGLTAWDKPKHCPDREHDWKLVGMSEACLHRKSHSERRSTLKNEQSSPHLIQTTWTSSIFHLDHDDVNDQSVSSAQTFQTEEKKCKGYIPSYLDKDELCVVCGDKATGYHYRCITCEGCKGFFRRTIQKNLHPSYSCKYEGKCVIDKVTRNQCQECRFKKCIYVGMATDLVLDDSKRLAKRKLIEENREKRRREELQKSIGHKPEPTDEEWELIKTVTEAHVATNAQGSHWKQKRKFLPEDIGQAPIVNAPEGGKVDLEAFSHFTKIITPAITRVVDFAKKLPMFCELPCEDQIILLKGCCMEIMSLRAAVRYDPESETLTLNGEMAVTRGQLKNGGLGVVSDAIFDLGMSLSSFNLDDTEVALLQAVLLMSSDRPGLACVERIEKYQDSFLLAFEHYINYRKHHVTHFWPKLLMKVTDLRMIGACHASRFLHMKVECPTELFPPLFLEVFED
Chain of Peroxisome proliferator-activated receptor alpha (Homo sapiens) (Q07869 whole entry, looked up): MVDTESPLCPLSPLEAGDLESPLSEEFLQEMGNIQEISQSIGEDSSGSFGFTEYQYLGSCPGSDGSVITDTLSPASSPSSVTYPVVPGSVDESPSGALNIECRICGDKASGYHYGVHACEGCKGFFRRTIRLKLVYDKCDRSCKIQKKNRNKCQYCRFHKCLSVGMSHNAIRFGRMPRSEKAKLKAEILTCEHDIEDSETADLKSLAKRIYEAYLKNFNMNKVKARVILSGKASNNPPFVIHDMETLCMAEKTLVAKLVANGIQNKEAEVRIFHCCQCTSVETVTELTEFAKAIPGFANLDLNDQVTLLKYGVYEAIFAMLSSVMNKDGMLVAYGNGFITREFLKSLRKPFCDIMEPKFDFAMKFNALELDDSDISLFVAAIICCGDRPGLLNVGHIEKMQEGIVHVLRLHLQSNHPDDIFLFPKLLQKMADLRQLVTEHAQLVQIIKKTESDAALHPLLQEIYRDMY
Chain of Retinoic acid receptor RXR-alpha (Homo sapiens) (P19793 whole entry, looked up): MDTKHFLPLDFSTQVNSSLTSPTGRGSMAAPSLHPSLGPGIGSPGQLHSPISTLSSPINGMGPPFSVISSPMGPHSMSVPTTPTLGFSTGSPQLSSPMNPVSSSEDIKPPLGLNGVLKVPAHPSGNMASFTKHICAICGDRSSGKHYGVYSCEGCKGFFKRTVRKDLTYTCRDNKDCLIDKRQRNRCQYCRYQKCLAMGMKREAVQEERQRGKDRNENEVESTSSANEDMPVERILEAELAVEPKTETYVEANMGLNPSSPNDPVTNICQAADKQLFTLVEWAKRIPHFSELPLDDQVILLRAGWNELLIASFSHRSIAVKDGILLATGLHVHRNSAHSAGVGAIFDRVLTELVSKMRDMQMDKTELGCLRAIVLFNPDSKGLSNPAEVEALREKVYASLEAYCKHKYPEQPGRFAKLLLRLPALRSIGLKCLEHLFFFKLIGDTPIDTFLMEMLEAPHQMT
Chain of Voltage-gated inwardly rectifying potassium channel KCNH2 (Homo sapiens) (Q12809 whole entry, looked up): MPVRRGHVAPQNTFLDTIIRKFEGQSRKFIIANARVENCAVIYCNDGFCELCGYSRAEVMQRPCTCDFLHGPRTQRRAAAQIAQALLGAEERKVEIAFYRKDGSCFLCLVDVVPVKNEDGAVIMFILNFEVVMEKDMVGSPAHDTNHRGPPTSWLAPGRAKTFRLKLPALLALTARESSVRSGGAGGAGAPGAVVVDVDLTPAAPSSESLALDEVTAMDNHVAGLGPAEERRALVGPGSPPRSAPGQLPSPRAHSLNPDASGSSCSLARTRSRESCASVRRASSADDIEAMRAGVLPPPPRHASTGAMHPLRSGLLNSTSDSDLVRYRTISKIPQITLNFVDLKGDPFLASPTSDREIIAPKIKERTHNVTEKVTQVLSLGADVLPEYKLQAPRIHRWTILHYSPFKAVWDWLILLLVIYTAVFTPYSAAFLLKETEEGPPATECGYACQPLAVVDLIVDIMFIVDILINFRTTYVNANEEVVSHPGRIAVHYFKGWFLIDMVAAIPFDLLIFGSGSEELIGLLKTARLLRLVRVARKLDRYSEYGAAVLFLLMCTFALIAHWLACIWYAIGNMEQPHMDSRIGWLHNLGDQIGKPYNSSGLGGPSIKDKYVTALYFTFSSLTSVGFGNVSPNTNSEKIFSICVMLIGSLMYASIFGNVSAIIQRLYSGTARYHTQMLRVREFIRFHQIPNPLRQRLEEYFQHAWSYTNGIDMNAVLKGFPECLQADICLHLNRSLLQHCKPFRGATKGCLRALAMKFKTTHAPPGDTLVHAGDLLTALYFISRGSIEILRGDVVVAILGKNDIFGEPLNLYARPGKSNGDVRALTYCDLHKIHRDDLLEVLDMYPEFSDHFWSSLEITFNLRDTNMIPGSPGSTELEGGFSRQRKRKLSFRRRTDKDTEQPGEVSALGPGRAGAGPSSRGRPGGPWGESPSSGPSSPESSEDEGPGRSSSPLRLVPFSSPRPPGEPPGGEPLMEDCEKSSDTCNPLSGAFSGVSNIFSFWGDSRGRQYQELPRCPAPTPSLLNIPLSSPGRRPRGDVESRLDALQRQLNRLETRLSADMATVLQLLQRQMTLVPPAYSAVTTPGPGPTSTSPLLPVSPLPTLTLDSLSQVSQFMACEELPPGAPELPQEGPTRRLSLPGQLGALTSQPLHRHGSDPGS

Row | SMILES | outcome [1] | max response [2] [%] | max response [3] | Potency [4] | outcome [5] | Potency [6] | outcome [7] | activation [8] | activation [9] | Potency [10] | Potency [11] | outcome [12] | outcome [13] | activation [14] | max response [15] | activity change % (negative = inhibition) [16] | Potency [17] | Potency [18] | outcome [19]
1 | CCCCOC(=O)c1ccc(N)cc1 | inactive | -1.8 | -25.6% (inactive) | inactive | inactive | inactive | inactive | -1.05% (inactive) | -0.245% (inactive) | inactive | inactive | inactive | inactive | 13% (inactive) | -1.13% (inactive) | – | – | – | –
2 | C=CCNC(N)=S | inactive | -1.13 | -16.9% (inactive) | inactive | inactive | inactive | – | -1.91% (inactive) | -0.527% (inactive) | – | – | inactive | inactive | 0.627% (inactive) | -1.33% (inactive) | -17.1% (inactive) | inactive | inactive | inactive
3 | CC(=O)Nc1ccc(C(=O)O)cc1 | inactive | -6.58 | 1.7% (inactive) | inactive | inactive | inactive | – | -0.0847% (inactive) | -1.2% (inactive) | – | – | inactive | – | 0.454% (inactive) | -0.167% (inactive) | 2.92% (inactive) | inactive | – | inactive
4 | OC[C@@H](O)[C@@H](O)[C@H](O)[C@H](O)CO | inactive | -16.3 | 13.9% (inactive) | – | inactive | inactive | – | -0.611% (inactive) | -2.19% (inactive) | – | – | – | – | -0.115% (inactive) | -1.72% (inactive) | -14.9% (inactive) | inactive | – | inactive
5 | CC1CC(OC(=O)c2ccccc2O)CC(C)(C)C1 (stereo unspecified) | inactive | -9.52 | 14.2% (inactive) | – | inactive | inactive | inactive | -6.41% (inactive) | -1.08% (inactive) | inactive | inactive | inactive | – | 2.34% (inactive) | -1.84% (inactive) | -8.08% (inactive) | inactive | – | inactive
6 | CCCCCC(N)=O | inactive | -2.91 | -2.1% (inactive) | inactive | inactive | 14.4 µM (active) | – | 0.75% (inactive) | 0.129% (inactive) | – | – | inactive | – | -0.0681% (inactive) | -2.19% (inactive) | -10.5% (inactive) | inactive | inactive | inactive
7 | O=C1c2cccc(O)c2C(=O)c2c(O)cccc21 | – | – | – | inactive | – | – | inactive | 3.77% (inactive) | -0.734% (inactive) | 4.73 µM (active) | 7.5 µM (active) | inactive | – | 5.57% (inactive) | -5.75% (inactive) | -11.3% (inactive) | inactive | 29.8 µM (active) | –
8 | CC[N+](CC)(CC(=O)Nc1c(C)cccc1C)Cc1ccccc1 | – | -13 | -2.97% (inactive) | inactive | inactive | inactive | – | -6.37% (inactive) | – | – | – | – | – | 0.016% (inactive) | 1.81% (inactive) | – | inactive | inactive | inactive
9 | Cc1cc(O)cc(C)c1Cl | inactive | -7.57 | 1.2% (inactive) | inactive | inactive | inactive | inactive | – | -0.418% (inactive) | – | – | – | – | – | -0.107% (inactive) | 6.71% (inactive) | inactive | 10.9 µM (active) | inactive
10 | CC(=O)OCC(COC(C)=O)OC(C)=O | inactive | -8.38 | 4.6% (inactive) | inactive | – | inactive | – | – | 0.2% (inactive) and 0.487% (inactive) | – | – | inactive | inactive | 1.18% (inactive) and -0.878% (inactive) | 0.869% (inactive) and -1.48% (inactive) | -1.64% (inactive) and -0.0126% (inactive) | inactive | inactive | inactive
11 | CCCCCCCC(=O)OCC(COC(=O)CCCCCCC)OC(=O)CCCCCCC | inactive | -12.4 | 4.61% (inactive) | inactive | inactive | inactive | – | -2.91% (inactive) | – | – | – | inactive | – | -1.98% (inactive) | 4.51% (inactive) | -4.42% (inactive) | inactive | – | inactive
12 | CC(C)=CCC/C(C)=C/CO | inactive | -9.74 | -1.85% (inactive) | inactive | inactive | inactive | inactive | -2.29% (inactive) | -0.602% (inactive) | – | – | – | – | -0.426% (inactive) | -2.93% (inactive) | 13.2% (inactive) | inactive | inactive | inactive
13 | Cc1cc(=O)[nH]c(=S)[nH]1 | inactive | -3.7 | 1.44% (inactive) | inactive | inactive | inactive | – | -1.35% (inactive) | -0.135% (inactive) | – | – | inactive | inactive | -0.745% (inactive) | -5.54% (inactive) | 15.5% (inactive) | inactive | – | inactive
